Here are results for 38 molecules from paper PMC9911399, “Two distinct binding modes provide the RNA-binding protein RbFox with extraordinary sequence specificity”.

Numbering of substitutions follows the chain as printed; changes in the protein carry UniProt numbers. Whole data set: some 16,000 sequences, median “ka relative to ugcaugu” near 0.0091, cut for the highest 2% near 0.032. For the sample, the highest values were picked, then their nearest neighbours and some sequences at random.

The labels stand for the following.
T1: RBFOX1 RRM (Homo sapiens, UniProt Q9NWB1 109-208)
T1 sequence: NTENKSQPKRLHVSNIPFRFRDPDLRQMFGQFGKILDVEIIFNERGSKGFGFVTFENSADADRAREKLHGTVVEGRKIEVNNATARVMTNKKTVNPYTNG

B1: CCUGGCU (DNA:RNA)
RNA: GGGAGACCGGAAUUCAGAUUGUCCCCUGGCUUUAAAUCCCGUCGUAGCCACCA
DNA 1: CAATCTGAATTCCGGTCTCCC
DNA 2: TGGTGGCTACGACGGGATT
B2: AGGUGAU (DNA:RNA)
RNA: B1 RNA with C25A, C26G, U27G, G28U, C30A
DNA 1: CAATCTGAATTCCGGTCTCCC
DNA 2: TGGTGGCTACGACGGGATT
B3: UUCGAUU (DNA:RNA)
RNA: B1 RNA with C25U, C26U, U27C, G29A, C30U
DNA 1: CAATCTGAATTCCGGTCTCCC
DNA 2: TGGTGGCTACGACGGGATT
B4: GUUUGCU (DNA:RNA)
RNA: B1 RNA with C25G, C26U, G28U
DNA 1: CAATCTGAATTCCGGTCTCCC
DNA 2: TGGTGGCTACGACGGGATT
B5: AACGCCU (DNA:RNA)
RNA: B1 RNA with C25A, C26A, U27C, G29C
DNA 1: CAATCTGAATTCCGGTCTCCC
DNA 2: TGGTGGCTACGACGGGATT
B6: GUAGAGU (DNA:RNA)
RNA: B1 RNA with C25G, C26U, U27A, G29A, C30G
DNA 1: CAATCTGAATTCCGGTCTCCC
DNA 2: TGGTGGCTACGACGGGATT
B7: GCCUGAA (DNA:RNA)
RNA: B1 RNA with C25G, U27C, G28U, C30A, U31A
DNA 1: CAATCTGAATTCCGGTCTCCC
DNA 2: TGGTGGCTACGACGGGATT
B8: UCCUGAC (DNA:RNA)
RNA: B1 RNA with C25U, U27C, G28U, C30A, U31C
DNA 1: CAATCTGAATTCCGGTCTCCC
DNA 2: TGGTGGCTACGACGGGATT
B9: UGACUGC (DNA:RNA)
RNA: GGGAGACCGGAAUUCAGAUUGUCCUGACUGCUUAAAUCCCGUCGUAGCCACCA
DNA 1: CAATCTGAATTCCGGTCTCCC
DNA 2: TGGTGGCTACGACGGGATT
B10: UGACUGU (DNA:RNA)
RNA: B9 RNA with C31U
DNA 1: CAATCTGAATTCCGGTCTCCC
DNA 2: TGGTGGCTACGACGGGATT
B11: GCCUGAC (DNA:RNA)
RNA: B1 RNA with C25G, U27C, G28U, C30A, U31C
DNA 1: CAATCTGAATTCCGGTCTCCC
DNA 2: TGGTGGCTACGACGGGATT
B12: GCCAGAC (DNA:RNA)
RNA: B1 RNA with C25G, U27C, G28A, C30A, U31C
DNA 1: CAATCTGAATTCCGGTCTCCC
DNA 2: TGGTGGCTACGACGGGATT
B13: UGCUGAC (DNA:RNA)
RNA: B9 RNA with A27C, C28U, U29G, G30A
DNA 1: CAATCTGAATTCCGGTCTCCC
DNA 2: TGGTGGCTACGACGGGATT
B14: UGACUGA (DNA:RNA)
RNA: B9 RNA with C31A
DNA 1: CAATCTGAATTCCGGTCTCCC
DNA 2: TGGTGGCTACGACGGGATT
B15: UGACUGG (DNA:RNA)
RNA: B9 RNA with C31G
DNA 1: CAATCTGAATTCCGGTCTCCC
DNA 2: TGGTGGCTACGACGGGATT
B16: UGACUUG (DNA:RNA)
RNA: B9 RNA with G30U, C31G
DNA 1: CAATCTGAATTCCGGTCTCCC
DNA 2: TGGTGGCTACGACGGGATT
B17: CUGACUG (DNA:RNA)
RNA: B1 RNA with C26U, U27G, G28A, G29C, C30U, U31G
DNA 1: CAATCTGAATTCCGGTCTCCC
DNA 2: TGGTGGCTACGACGGGATT
B18: UGACCGU (DNA:RNA)
RNA: B9 RNA with U29C, C31U
DNA 1: CAATCTGAATTCCGGTCTCCC
DNA 2: TGGTGGCTACGACGGGATT
B19: CGAGAAA (DNA:RNA)
RNA: B1 RNA with C26G, U27A, G29A, C30A, U31A
DNA 1: CAATCTGAATTCCGGTCTCCC
DNA 2: TGGTGGCTACGACGGGATT
B20: GAUAUCG (DNA:RNA)
RNA: B1 RNA with C25G, C26A, G28A, G29U, U31G
DNA 1: CAATCTGAATTCCGGTCTCCC
DNA 2: TGGTGGCTACGACGGGATT
B21: GGCGCCU (DNA:RNA)
RNA: B1 RNA with C25G, C26G, U27C, G29C
DNA 1: CAATCTGAATTCCGGTCTCCC
DNA 2: TGGTGGCTACGACGGGATT
B22: UGCCCAG (DNA:RNA)
RNA: B9 RNA with A27C, U29C, G30A, C31G
DNA 1: CAATCTGAATTCCGGTCTCCC
DNA 2: TGGTGGCTACGACGGGATT
B23: UGCGAGG (DNA:RNA)
RNA: B9 RNA with A27C, C28G, U29A, C31G
DNA 1: CAATCTGAATTCCGGTCTCCC
DNA 2: TGGTGGCTACGACGGGATT
B24: GUAGCGU (DNA:RNA)
RNA: B1 RNA with C25G, C26U, U27A, G29C, C30G
DNA 1: CAATCTGAATTCCGGTCTCCC
DNA 2: TGGTGGCTACGACGGGATT
B25: UUUAAGG (DNA:RNA)
RNA: B9 RNA with G26U, A27U, C28A, U29A, C31G
DNA 1: CAATCTGAATTCCGGTCTCCC
DNA 2: TGGTGGCTACGACGGGATT
B26: GUCUUAG (DNA:RNA)
RNA: B9 RNA with U25G, G26U, A27C, C28U, G30A, C31G
DNA 1: CAATCTGAATTCCGGTCTCCC
DNA 2: TGGTGGCTACGACGGGATT
B27: UGCAUGC (DNA:RNA)
RNA: B9 RNA with A27C, C28A
DNA 1: CAATCTGAATTCCGGTCTCCC
DNA 2: TGGTGGCTACGACGGGATT
B28: UGCAUGG (DNA:RNA)
RNA: B9 RNA with A27C, C28A, C31G
DNA 1: CAATCTGAATTCCGGTCTCCC
DNA 2: TGGTGGCTACGACGGGATT
B29: UGAUUCA (DNA:RNA)
RNA: B9 RNA with C28U, G30C, C31A
DNA 1: CAATCTGAATTCCGGTCTCCC
DNA 2: TGGTGGCTACGACGGGATT
B30: UGCAGAA (DNA:RNA)
RNA: B9 RNA with A27C, C28A, U29G, G30A, C31A
DNA 1: CAATCTGAATTCCGGTCTCCC
DNA 2: TGGTGGCTACGACGGGATT
B31: UGAUGCA (DNA:RNA)
RNA: B9 RNA with C28U, U29G, G30C, C31A
DNA 1: CAATCTGAATTCCGGTCTCCC
DNA 2: TGGTGGCTACGACGGGATT
B32: AGAUGCA (DNA:RNA)
RNA: B1 RNA with C25A, C26G, U27A, G28U, U31A
DNA 1: CAATCTGAATTCCGGTCTCCC
DNA 2: TGGTGGCTACGACGGGATT
B33: UGCAUGA (DNA:RNA)
RNA: B9 RNA with A27C, C28A, C31A
DNA 1: CAATCTGAATTCCGGTCTCCC
DNA 2: TGGTGGCTACGACGGGATT
B34: UGCGUGG (DNA:RNA)
RNA: B9 RNA with A27C, C28G, C31G
DNA 1: CAATCTGAATTCCGGTCTCCC
DNA 2: TGGTGGCTACGACGGGATT
B35: GUCCUGC (DNA:RNA)
RNA: B9 RNA with U25G, G26U, A27C
DNA 1: CAATCTGAATTCCGGTCTCCC
DNA 2: TGGTGGCTACGACGGGATT
B36: UUCAUGG (DNA:RNA)
RNA: B9 RNA with G26U, A27C, C28A, C31G
DNA 1: CAATCTGAATTCCGGTCTCCC
DNA 2: TGGTGGCTACGACGGGATT
B37: UUCAUGC (DNA:RNA)
RNA: B9 RNA with G26U, A27C, C28A
DNA 1: CAATCTGAATTCCGGTCTCCC
DNA 2: TGGTGGCTACGACGGGATT
B38: UGCAUAA (DNA:RNA)
RNA: B9 RNA with A27C, C28A, G30A, C31A
DNA 1: CAATCTGAATTCCGGTCTCCC
DNA 2: TGGTGGCTACGACGGGATT

The target of this test is T1, RBFOX1 RRM. Put plainly: EMSA; HiTS-Eq, 1 nM pool, 10 min; buffer printed only for the single-RNA assays: 10 mM Tris pH 7.5, 150 mM NaCl, 3.4 mM EDTA, 0.001% NP-40, 30 C. The note with it: tags: His6 N-terminal (pET28a); label: 5' 32P. An outline of the steps:
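Purified RbFox RRM, wild type or mutant, was incubated for 10 min in 50 µL with 1 nM of a 5′-radiolabelled RNA pool carrying 7 randomized nucleotides, whose flanks were annealed to DNA oligonucleotides, over a series of increasing protein concentrations. Unbound RNA was resolved on 8% native PAGE, cut out, reverse-transcribed, barcoded by PCR and sequenced on an Illumina HiSeq 2500. Relative association constants were derived from changes in read counts for each RNA species versus the control reaction and normalised to the cognate motif.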
On the technique in general: Mobility shift assays separate free from complexed probe on a gel.
For B1, the binding signal was 0.0127 KA relative to UGCAUGU.

Take B2: the binding signal was 0.0113 KA relative to UGCAUGU.

Take B3: the binding signal was 0.00889 KA relative to UGCAUGU.

As for B4, the binding signal was 0.0286 KA relative to UGCAUGU.

As to B5, the binding signal is 0.00525 KA relative to UGCAUGU.

Regarding B6, the binding signal is 0.0112 KA relative to UGCAUGU.

As to B7, the binding signal is 0.0276 KA relative to UGCAUGU.

As for B8, the binding signal is 0.0129 KA relative to UGCAUGU.

For the molecule B9, the binding signal is 0.039 KA relative to UGCAUGU.

For B10, the binding signal was 0.032 KA relative to UGCAUGU.

For B11, the binding signal was 0.0331 KA relative to UGCAUGU.

As for B12, the binding signal was 0.0114 KA relative to UGCAUGU.

As to B13, the binding signal is 0.0249 KA relative to UGCAUGU.

For the molecule B14, the binding signal was 0.0256 KA relative to UGCAUGU.

Take B15: the binding signal was 0.0284 KA relative to UGCAUGU.

Turning to B16, the binding signal is 0.0454 KA relative to UGCAUGU.

B17: the binding signal is 0.0302 KA relative to UGCAUGU.

Consider B18, for which the binding signal is 0.0185 KA relative to UGCAUGU.

As for B19, the binding signal was 0.00724 KA relative to UGCAUGU.

Regarding B20, the binding signal is 0.0155 KA relative to UGCAUGU.

On to B21, for which the binding signal was 0.00816 KA relative to UGCAUGU.

Consider B22, for which the binding signal was 0.0164 KA relative to UGCAUGU.

As to B23, the binding signal was 0.0231 KA relative to UGCAUGU.

For B24, the binding signal is 0.0174 KA relative to UGCAUGU.

B25: the binding signal was 0.0043 KA relative to UGCAUGU.

On to B26, for which the binding signal is 0.0121 KA relative to UGCAUGU.

As for B27, the binding signal is 1.02 KA relative to UGCAUGU.

With B28, the binding signal was 0.965 KA relative to UGCAUGU.

Take B29: the binding signal was 0.0154 KA relative to UGCAUGU.

On to B30, for which the binding signal is 0.0113 KA relative to UGCAUGU.

Regarding B31, the binding signal is 0.0332 KA relative to UGCAUGU.

For the molecule B32, the binding signal was 0.0164 KA relative to UGCAUGU.

Regarding B33, the binding signal is 0.913 KA relative to UGCAUGU.

For the molecule B34, the binding signal was 0.0211 KA relative to UGCAUGU.

In the case of B35, the binding signal is 0.0203 KA relative to UGCAUGU.

On to B36, for which the binding signal was 0.00704 KA relative to UGCAUGU.

Turning to B37, the binding signal is 0.0106 KA relative to UGCAUGU.

As to B38, the binding signal is 0.00891 KA relative to UGCAUGU.
